A short description of experiment [1]: Viability qHTS for spleen associated tyrosine kinase inhibitor (SYKi) naive MV4-11 cells (AID 1963823). Also: nearly all actives have a fitted effect of over 40% in size. The procedure, abridged: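 In this viability screen, compounds acted on SYK inhibitor naive MV4-11 cells for three days (72 hr, 37 C). Remaining viable cells were measured by CellTiter-Glo luminescence following a 10 min room-temperature development.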
A general note: qHTS replaces the single test concentration by a dilution series.

A short description of experiment [2]: Quantitative highthroughput screen to assess conditional lethalithy of NOMO1 cells grown in RPMI1640 with untreated serum (RPMI+s) (AID 1963876). Also: nearly all actives have a fitted effect of over 35% in size.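 As to Viability: 100% = DMSO wells and 0% = empty wells without cells.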 The procedure, abridged:
(§1)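 Each medium arm—HPLM with 10% dialyzed FBS, or RPMI1640 with 5 mM glucose and 10% untreated or dialyzed FBS—was screened against an 11-point, 3-fold compound titration for 48 h at 37 °C, with CellTiter-Glo luminescence as endpoint.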

Experiment [3] in a line: Quantitative highthroughput screen to assess conditional lethalithy of P12 Ichikawa cells grown in Human Plasma-Like Medium with dialyzed fetal bovine serum (HPLM+ds) (AID 1963879). Also: nearly all actives have a fitted effect of over 35% in size. As to Viability: series mostly up to about 46 µM. To be noted: Potency: viability. The procedure, abridged: as §1
A short description of experiment [4]: Quantitative highthroughput screen to assess conditional lethalithy of P12 Ichikawa cells grown in RPMI1640 with dialyzed fetal bovine serum (RPMI+ds) (AID 1963880). Also: nearly all actives have a fitted effect of over 35% in size.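 As to Viability: 100% = DMSO wells and 0% = empty wells on each plate.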 As to conditions: Potency: P12-Ichikawa viability. Put shortly: as §1
The nature of experiment [5]: Quantitative highthroughput screen to assess conditional lethalithy of SEM cells grown in Human Plasma-Like Medium with dialyzed fetal bovine serum (HPLM+ds) (AID 1963882). Also: nearly all actives have a fitted effect of over 35% in size. As to Viability: series mostly up to about 46 µM. Put shortly: as §1
Experiment [6] in a line: Quantitative highthroughput screen to assess conditional lethalithy of SEM cells grown in RPMI1640 with unreated serum (RPMI+s) (AID 1963883). Also: nearly all actives have a fitted effect of over 35% in size.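 As to Viability: 100% = DMSO wells and 0% = empty wells without cells.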 The procedure, abridged:
as §1

A short description of experiment [7]: Quantitative highthroughput screen to assess conditional lethalithy of SEM cells grown in RPMI1640 with dialyzed fetal bovine serum (RPMI+ds) (AID 1963884). Also: nearly all actives have a fitted effect of over 35% in size.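 As to Viability: series mostly up to about 46 µM; 100% = DMSO control wells and 0% = empty wells without cells.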 Put shortly: as §1
The nature of experiment [8]: Cellular viability qHTS for adrenocortical cancer (ACC) cell line SW-13 (AID 1963989). Also: nearly all actives have a fitted effect of over 65% in size.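 As to activity (max response): cells grown in serum-free medium with ITS supplement; % is scaled to controls: 0 for no effect and ±100 for the full control effect.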 To be noted: SW-13 ACC cells viability, CellTiter-Glo, 48 h; activity (max response): active compounds read low. Put shortly: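 48 h treatment, SW-13 in ITS/DMEM serum-free; doses up to 46 uM; readout CellTiter-Glo luminescence; curve fit four-parameter logistic.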
The nature of experiment [9]: Quantitative highthroughput screen to assess conditional lethalithy of NOMO1 cells grown in RPMI1640 with dialyzed fetal bovine serum (RPMI+ds) (AID 1963877). Also: nearly all actives have a fitted effect of over 30% in size.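 As to Viability: series mostly up to about 46 µM; 100% = DMSO control wells and 0% = empty wells.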 The procedure, abridged:
as §1

A short description of experiment [10]: Quantitative highthroughput screen to assess conditional lethalithy of P12 Ichikawa cells grown in RPMI1640 with untreated serum (RPMI+s) (AID 1963881). Also: nearly all actives have a fitted effect of over 35% in size.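 As to Viability: series mostly up to about 46 µM; 100% = DMSO wells and 0% = empty wells without cells.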 As to conditions: Potency: viability. Put shortly: as §1
Experiment [11] can be described thus: Cellular viability qHTS for adrenocortical cancer (ACC) cell line NCI-H295R (AID 1963990). Also: nearly all actives have a fitted effect of over 60% in size. Put shortly: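 Compound titrations (up to 46 uM final) are applied to NCI-H295R cultures for 48 h at 37C. Viable cell number is estimated by CellTiter-Glo signal, normalised to DMSO and doxorubicin controls.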
The nature of experiment [12]: Quantitative highthroughput screen to assess conditional lethalithy of NOMO1 cells grown in Human Plasma-Like Medium with dialyzed fetal bovine serum (HPLM+ds) (AID 1963878). Also: nearly all actives have a fitted effect of over 35% in size.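 As to Viability: 100% = DMSO wells and 0% = empty wells on each plate.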 Put shortly:
as §1

The structures appear in SMILES notation. “And” between values parts separate entries of the source, which are not always exact repeats. Identical values can stand only once. Records with an inconclusive call do not appear. Unmarked numbers belong to inactive results. The source made the active and inactive calls. Calls follow the shape of the dose curve; as a rule, active = well fitted curve in the direction sought with a large enough effect; inconclusive = small, poorly fitted or top-dose-only effect, or another doubt; inactive = no such curve, though single readings can be large; an effect the other way counts as inactive or inconclusive.
Potency is read from the fitted curve at half-maximal effect.

Regarding `c1coc(CNc2ncnc3nc[nH]c23)c1`, the Potency result in experiment [1], in experiment [2], in [3], in experiment [4], in [5] and in experiment [6] was “inactive” each time. Also, in experiment [7], the Potency result was “inactive”. Moreover, the activity (max response) in experiment [8] is -0.681%.

With `O=c1cc(CN2CCOCC2)occ1OCCCCCSc1ccnc2cc(C(F)(F)F)ccc12`, the Potency in experiment [1] is 11.8 µM (active); in experiment [8], 15.8 µM (active). In addition, the Potency result in experiment [2], in experiment [9], in experiment [5] and in [7] was “inactive” in each case.

With `CCOC(=O)C1=C(C)NC2=C(C(=O)CC(C)(C)C2)C1c1ccc(-c2ccccc2)cc1` (centres undefined), the Potency in experiment [1] was 23.5 µM (active); in experiment [5], 18700 nM (active). Moreover, the Potency result in experiment [2], in experiment [3], in [4] and in [10] was “inactive” each time. For the same compound, in experiment [8], the activity (max response) is -12.6%.

`COc1ccc(C=Cc2cc(OC)c(OC)c(OC)c2)cc1NC(=O)[C@H](N)CO`: the Potency is 0.0332 µM (active) in experiment [1]; 46.9 nM (active) in experiment [4]; 16.6 nM (active) in [10]; 26.4 nM (active) in experiment [5]; 20.9 nM (active) in experiment [6]; 29.6 nM (active) in [7]. In addition, the Potency in [8] was 0.126 µM (active); in experiment [11], 0.199 µM (active).

`COc1cc(C(=O)NC2CCN(C)CC2)ccc1Nc1ncc2c(n1)N(C1CCCC1)CCC(=O)N2C(C)C`: the Potency in experiment [1] was 5.9 µM (active); in experiment [2] it was 20900 nM (active); in experiment [12], 14800 nM (active); in experiment [3] it was 9350 nM (active); in [4], 16600 nM (active); in [8], 25.1 µM (active). In addition, the Potency in experiment [11] was 25.1 µM (active).

In the case of `c1ccc(CNc2nc(NCc3ccccc3)c3ccccc3n2)cc1`, the Potency in experiment [1] is 1.86 µM (active); in experiment [12], 26400 nM (active); in experiment [8], 3.98 µM (active); in [11], 7.08 µM (active). Also, the Potency entry in experiment [3] and in experiment [7] was “inactive” throughout.

For the compound `O[C@@H](CNC[C@H](O)[C@H]1CCc2cc(F)ccc2O1)[C@@H]1CCc2cc(F)ccc2O1`, the Potency is 10.6 µM (active) in [1], 20900 nM (active) in experiment [12] and 18.4 µM (active) in experiment [11]. The Potency result in experiment [3] was “inactive”.

On to `C[C@]1(c2nc3c(C(N)=O)cccc3[nH]2)CCCN1`, for which the Potency entry in experiment [1], in experiment [3], in experiment [5] and in experiment [11] was “inactive” in each case. Also, the activity (max response) in experiment [8] is 7.65%.

Regarding `CC[C@]1(O)C[C@H]2CN(CCc3c([nH]c4ccccc34)[C@@](C(=O)OC)(c3cc4c(cc3OC)N(C=O)[C@H]3[C@@](O)(C(=O)OC)[C@H](OC(C)=O)[C@]5(CC)C=CCN6CC[C@]43[C@@H]65)C2)C1`, the Potency in experiment [1] was 0.0118 µM (active); in experiment [9] it was 66.2 nM (active); in experiment [4], 41.8 nM (active); in experiment [5] it was 33.2 nM (active); in experiment [7], 46.9 nM (active); in experiment [8], 8.2 nM (active) and 28.2 nM (active). For the same compound, the Potency in experiment [11] is 146 nM (active) and 1.78 µM (active).

Regarding `C[C@H]1COc2c(N3CCN(C)CC3)c(F)cc3c(=O)c(C(=O)O)cn1c23`, the Potency entry in [1] was “inactive”. Further, the Potency was 23500 nM (active) in experiment [9], 8330 nM (active) in experiment [3], 13200 nM (active) in experiment [6] and 1320 nM (active) in experiment [7]. The activity (max response) in [8] was 6.21%.

On to `Nc1nc(Cl)nc2c1ncn2[C@@H]1O[C@H](CO)[C@@H](O)[C@H]1F`, for which the Potency in experiment [1] was 0.082 µM (active). The Potency result in experiment [3], in experiment [4], in experiment [10], in experiment [5], in [6] and in experiment [7] was “inactive” throughout.

As to `COc1ccc(C2Sc3ccccc3N(CCN(C)C)C(=O)C2OC(C)=O)cc1` (centres undefined), the Potency result in experiment [1], in [9], in [12], in experiment [3], in [4] and in experiment [10] was “inactive” throughout. For the same compound, the Potency result in experiment [5] and in experiment [7] was “inactive” each time.

For `CN(C)C1CCN(C(=O)c2ccc(NC(=O)Nc3nc(N4CCOCC4)nc(N4CCOCC4)n3)cc2)CC1`, the Potency is 25.2 nM (active) and 37.2 nM (active) in experiment [1]; 662 nM (active) in experiment [2]; 23.5 nM (active) in experiment [12]; 74.3 nM (active) in [5]; 166 nM (active) in [6]; 296 nM (active) in experiment [7]. Also, the Potency in [8] is 0.316 µM (active).

For `NC(=O)c1cccc(-c2cccc(OC(=O)NC3CCCCC3)c2)c1`, the Potency result in experiment [1], in experiment [2], in [12], in [5] and in experiment [11] was “inactive” each time. In addition, in experiment [3], the Potency was 332 nM (active). For the same compound, the activity (max response) in [8] is -29.9%.

`O=C(Nc1ccc([N+](=O)[O-])cc1Cl)c1cc(Cl)ccc1O`: the Potency in experiment [1] was 920 nM (active) and 934 nM (active); in [3] it was 3720 nM (active); in [4] it was 2960 nM (active); in [10], 2350 nM (active); in [6] it was 1180 nM (active); in experiment [8], 142 nM (active) and 447 nM (active). Further, the Potency in [11] is 224 nM (active) and 1 µM (active).

`N#CC1(c2ccc(NC(=O)c3cccnc3NCc3ccncc3)cc2)CCCC1`: the Potency is 2.31 µM (active) in experiment [1] and 1660 nM (active) in experiment [7]. In addition, the Potency result in [2], in experiment [9], in experiment [4], in [10], in experiment [5] and in experiment [11] was “inactive” throughout. Further, in experiment [8], the activity (max response) was -5.11%.

With `COc1ccc(S(=O)(=O)Nc2cc(-c3c(O)ccc4ccccc34)c(O)c3ccccc23)cc1`, the Potency was 1.18 µM (active) in [1]; 20900 nM (active) in experiment [12]; 16600 nM (active) in experiment [3]; 18700 nM (active) in [4]; 20900 nM (active) in [10]; 14800 nM (active) in experiment [5]. Further, the results for the Potency in experiment [6] and in [11] were 7430 nM (active) and 28.2 µM (active), respectively.

Consider `Cc1cnc(NC(=O)Nc2cc(Br)c(C)cc2OC[C@@H]2CNCCO2)cn1`, for which the Potency was 1.32 µM (active) in experiment [1]; 1660 nM (active) in [9]; 1180 nM (active) in [12]; 526 nM (active) in [5]; 935 nM (active) in experiment [6]; 590 nM (active) in [7]. In addition, the Potency in experiment [11] was 2.51 µM (active).

For the origin of these results see PubChem BioAssay (NCATS).
